Test results reported in the supplement of paper PMC7411054.
Structures can show the parent of a compound that is named as a salt.

Experiments:
Test in all cases: lowest phenotypically active concentration; higher = less potent
Settings in all cases: treatment time: 24 h
HepG2-ACTB-RAB5A = system: HepG2-ACTB-RAB5A
Method in brief: (§1)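 Two criteria together defined phenotypic activity: deviation and reproducibility. Deviation meant ≥3 of 4 wells beyond the 95th percentile of Euclidean distances in solvent control wells, and reproducibility meant a median replicate Pearson correlation above the 95th percentile of non-replicates. Wells had been treated for 24 h at 0.3, 1, 3 or 9 µM in fifteen gene-edited A549, HepG2 and WPMY1 reporter lines before live imaging.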

HepG2-CANX-COX4 = system: HepG2-CANX-COX4
Method in brief: as §1

HepG2-GM130-SQSTM1 = system: HepG2-GM130-SQSTM1
Method in brief: as §1

HepG2-TP53BP1-CLTA = system: HepG2-TP53BP1-CLTA
Method in brief: as §1

HepG2-TUBA1B-RELA = system: HepG2-TUBA1B-RELA
Method in brief: as §1

WPMY1-ACTB-RAB5A = system: WPMY1-ACTB-RAB5A
Method in brief: as §1

WPMY1-CANX-COX4 = system: WPMY1-CANX-COX4
Method in brief: as §1

WPMY1-GM130-SQSTM1 = system: WPMY1-GM130-SQSTM1
Method in brief: as §1

WPMY1-TP53BP1-CLTA = system: WPMY1-TP53BP1-CLTA
Method in brief: as §1

WPMY1-TUBA1B-RELA = system: WPMY1-TUBA1B-RELA
Method in brief: as §1

Measured: lowest phenotypically active concentration

CC(=O)NCC(=O)N1[C@@H]2CC[C@H]1c1ccc(Nc3ncc(C(F)(F)F)c(NC4CCC4)n3)cc12
≤ 0.3 µM: all assays above

COc1ccc(-c2ccc3ncc4c(c3c2)n(-c2ccc(N3CCNCC3)c(C(F)(F)F)c2)c(=O)n4C)cn1
≤ 0.3 µM: all assays above

COc1c(Nc2cc(C)[nH]n2)nc(Sc2ccc(S(=O)(=O)Cc3cccc([N+](=O)[O-])c3F)cc2F)nc1N1CCOCC1 [Centrinone]
1 µM: HepG2-GM130-SQSTM1 | WPMY1-ACTB-RAB5A
9 µM: HepG2-ACTB-RAB5A
3 µM: all other assays above

CC(=O)NC1=NN(C(C)=O)C(C)(c2ccccc2)S1 (stereo not given)
9 µM: HepG2-ACTB-RAB5A | HepG2-GM130-SQSTM1 | WPMY1-CANX-COX4
3 µM: all other assays above

COc1ccc(N2C(=O)CSC2c2cccc(Br)c2)c(OC)c1 (stereo not given)
9 µM: HepG2-ACTB-RAB5A | HepG2-GM130-SQSTM1 | HepG2-TP53BP1-CLTA | HepG2-TUBA1B-RELA
3 µM: all other assays above

Nc1nc(Cl)nc2c1ncn2[C@H]1C[C@H](O)[C@@H](CO)O1 [cladribine]
1 µM: WPMY1-ACTB-RAB5A | WPMY1-TP53BP1-CLTA | WPMY1-TUBA1B-RELA
9 µM: WPMY1-CANX-COX4
3 µM: WPMY1-GM130-SQSTM1
≤ 0.3 µM: all other assays above

O=C(CCCCCN1C(=O)c2cccc3cccc(c23)C1=O)NO [Scriptaid]
≤ 0.3 µM: HepG2-ACTB-RAB5A | HepG2-GM130-SQSTM1 | HepG2-TP53BP1-CLTA | HepG2-TUBA1B-RELA
1 µM: all other assays above

Cc1ccc(C(=O)N(CCCN)[C@@H](c2nc3cc(Cl)ccc3c(=O)n2Cc2ccccc2)C(C)C)cc1 [Ispinesib]
3 µM: WPMY1-CANX-COX4
≤ 0.3 µM: all other assays above

Nc1nccc2c1ncn2[C@@H]1C=C(CO)[C@@H](O)[C@H]1O [3-Deazaneplanocin A hydrochloride]
≤ 0.3 µM: HepG2-CANX-COX4
3 µM: WPMY1-TP53BP1-CLTA
1 µM: all other assays above

Cc1cc(/N=N/c2ccc(S(=O)(=O)Nc3ccccn3)cc2)c(N)cc1O
3 µM: HepG2-CANX-COX4 | HepG2-GM130-SQSTM1 | WPMY1-ACTB-RAB5A | WPMY1-GM130-SQSTM1
9 µM: all other assays above

O=C(Nc1c[nH]nc1-c1nc2cc(CN3CCOCC3)ccc2[nH]1)NC1CC1
≤ 0.3 µM: all assays above

CC(C)(C)c1cnc(CSc2cnc(NC(=O)C3CCNCC3)s2)o1
≤ 0.3 µM: all assays above

CC(C)n1c(/C=C/[C@@H](O)C[C@@H](O)CC(=O)O)c(-c2ccc(F)cc2)c2ccccc21.CC(C)n1c(/C=C/[C@H](O)C[C@H](O)CC(=O)O)c(-c2ccc(F)cc2)c2ccccc21 [Fluvastatin sodium]
≤ 0.3 µM: WPMY1-ACTB-RAB5A | WPMY1-GM130-SQSTM1
1 µM: all other assays above

Oc1cccc(-c2nc(N3CCOCC3)c3oc4ncccc4c3n2)c1 [PI 103 hydrochloride]
≤ 0.3 µM: all assays above

CN(C)CC(=O)N1CCC[C@@H](n2nc(-c3ccc(Oc4ccccc4)cc3)c3c(N)ncnc32)C1
9 µM: WPMY1-CANX-COX4
1 µM: HepG2-ACTB-RAB5A | HepG2-TP53BP1-CLTA | HepG2-TUBA1B-RELA
3 µM: all other assays above

O=C(Nc1ccc(-c2ccnc(Nc3ccc(N4CCOCC4)cc3)n2)cc1)[C@@H]1CCCN1
9 µM: HepG2-TP53BP1-CLTA
3 µM: all other assays above

CC(C)(N)c1cc(C(=O)N[C@@H]2CCc3ccc(OC4=C5CCC(=O)N=C5NC=C4)cc3C2)cc(C(F)(F)F)c1 [ML 786 dihydrochloride]
9 µM: WPMY1-TUBA1B-RELA
1 µM: WPMY1-ACTB-RAB5A | WPMY1-CANX-COX4 | WPMY1-GM130-SQSTM1 | WPMY1-TP53BP1-CLTA
≤ 0.3 µM: all other assays above

Cc1ccc(NC(=O)CCCCCC(=O)Nc2ccccc2N)cc1
1 µM: HepG2-ACTB-RAB5A
3 µM: HepG2-GM130-SQSTM1 | HepG2-TP53BP1-CLTA | WPMY1-CANX-COX4 | WPMY1-TP53BP1-CLTA
9 µM: all other assays above

COc1cc(OC2CCN(C)CC2)ccc1Nc1ncc2c(n1)n(C1CCCC1)c(=O)n2C
3 µM: HepG2-ACTB-RAB5A | HepG2-GM130-SQSTM1
9 µM: all other assays above

Cc1ncc(-c2ccnc(Nc3ccc(S(C)(=O)=O)cc3)n2)n1C(C)C
≤ 0.3 µM: all assays above

COc1ccc(S(=O)(=O)N(C(C)=O)c2ccccc2/C=C/c2cc[n+]([O-])cc2)cc1
1 µM: WPMY1-ACTB-RAB5A | WPMY1-TUBA1B-RELA
3 µM: all other assays above

COc1cc2nc(-c3cc(F)ccc3O)nc(N[C@@H]3CNC[C@H]3C(C)(C)O)c2cc1OC
1 µM: all assays above
